The list is not random: actives were taken first. Their share in the collection is about 2.9%.
MEKK2 WT-MEK5: modulators of MEK5 binding to wildtype MEKK2, primary screen, biochemical, multiplex bead flow cytometry, Alexa488-MEK5 | Mitogen-activated protein kinase kinase kinase 2 (Homo sapiens), Q9Y2U5 | Alexa488-MEK5 binding to MEKK2 WT; actives lie on both sides | binding response (% of control), % at 10 µM | hit rate 1.1% among 290,000 | AID 1531, 2009; in the data active means binding response below about 67% or above about 130%
CRFR2-BP antag: antagonists of CRF-BP/CRF-R2 complex, primary screen, cell-based, HEK293, calcium dye fluorescence, uHTS; CRF-induced calcium fluorescence; inhibition, % at 11.8 µM; hit rate 0.59% among 350,000; AID 588475, 2011;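 active means inhibition of the ligand-induced calcium signal above about 50% at the single tested concentration, limit read from the data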
MEKK3 PB1 HTS: modulators of MEKK3-MEK5 PB1 binding, primary screen, biochemical, wildtype MEKK3, multiplex bead flow cytometry, Alexa488-MEK5. Mitogen-activated protein kinase kinase kinase 3 (Homo sapiens), Q99759. bead-based flow cytometry, Alexa488-MEK5 binding to MEKK3; actives lie on both sides; 0 = blocked by unlabeled MEK5, 100 = vehicle. binding response (% of control), % at 10 µM. hit rate 1.4% among 290,000;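 active means binding response more than 3 SD above or below the average of its plate-row segment, actives on both sides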;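 further: Alexa488 bead fluorescence after subtracting the streptavidin-only scavenger bead signal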
CRFBP-R2 agonist: agonists of CRF-BP/CRF-R2 complex, primary screen, cell-based, HEK293, calcium dye fluorescence, uHTS | calcium dye fluorescence (FLIPR); percent of saturating CRF peptide response | activation, % at 13.2 µM | hit rate 0.46% among 350,000;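 active means activation of at least 50%, plus an integration ratio under a set limit after plate pattern correction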;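 further: plate controls were neutral control wells without compound for no effect and CRF at EC100 for full effect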
MEKK2mut PB1 HTS: MEK5 binding signal on mutant MEKK2 PB1, primary screen, biochemical, multiplex bead flow cytometry, Alexa488-MEK5; Alexa488-MEK5 binding to MEKK2 mutant; percent response, % at 10 µM; hit rate 0.35% among 290,000; in the data active means percent response above about 24%, passing the limit was not always enough
ABCB6 inh 2: ABCB6 transporter inhibitors, primary screen, K562-ABCB6 cells, flow cytometry, MLPCN library. K562-ABCB6 porphyrin accumulation, 1 h; stronger effect = lower value. fluorescence ratio to DMSO, % at 10 µM. hit rate 0.19% among 360,000. AID 602162, 2011;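 active means fluorescence ratio to DMSO below 75%, the collection mean minus 3 SD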;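 further: signal is porphyrin accumulated inside mitochondria; 100% equals median channel fluorescence of DMSO control wells; lower ratio means ABCB6 inhibition with less porphyrin fluorescence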
Target sequence (Q9NP58 whole entry, looked up): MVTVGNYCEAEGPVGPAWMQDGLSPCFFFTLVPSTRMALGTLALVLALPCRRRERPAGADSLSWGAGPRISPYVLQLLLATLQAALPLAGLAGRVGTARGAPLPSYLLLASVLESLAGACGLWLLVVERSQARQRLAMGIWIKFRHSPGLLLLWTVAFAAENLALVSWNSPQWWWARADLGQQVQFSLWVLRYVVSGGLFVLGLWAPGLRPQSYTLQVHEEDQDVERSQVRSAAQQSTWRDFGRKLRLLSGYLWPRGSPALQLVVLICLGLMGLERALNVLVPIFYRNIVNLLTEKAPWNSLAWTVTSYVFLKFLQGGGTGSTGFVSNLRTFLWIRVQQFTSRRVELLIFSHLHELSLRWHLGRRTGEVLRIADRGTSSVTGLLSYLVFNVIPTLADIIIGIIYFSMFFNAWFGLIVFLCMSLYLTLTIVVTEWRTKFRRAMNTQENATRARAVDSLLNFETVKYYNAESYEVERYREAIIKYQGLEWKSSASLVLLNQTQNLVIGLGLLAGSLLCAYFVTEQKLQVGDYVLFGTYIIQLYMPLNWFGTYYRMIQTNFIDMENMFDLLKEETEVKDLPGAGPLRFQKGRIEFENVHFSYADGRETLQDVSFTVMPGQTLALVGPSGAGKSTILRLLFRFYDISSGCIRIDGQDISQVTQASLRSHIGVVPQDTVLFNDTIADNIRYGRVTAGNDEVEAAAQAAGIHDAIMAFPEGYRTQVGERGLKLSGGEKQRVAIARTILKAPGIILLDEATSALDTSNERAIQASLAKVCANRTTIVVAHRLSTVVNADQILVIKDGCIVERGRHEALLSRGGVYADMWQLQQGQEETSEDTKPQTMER
Starred values were filed as active, the others as inactive; nt = not tested or not shown.

SMILES	MEKK2 WT-MEK5	CRFR2-BP antag	MEKK3 PB1 HTS	CRFBP-R2 agonist	MEKK2mut PB1 HTS	ABCB6 inh 2
Cn1cc(/C=C2\SC(=S)N(N3CCOCC3)C2=O)c2ccccc21	84	-16	99	3	-6	103
Cc1cc(OC(C)C(=O)Nc2ccncc2)ccc1Cl (stereo not drawn)	105	3	103	-1	2	107
C[C@@]12CCC[C@@](C)(C(=O)O)C1CC[C@@]13C[C@@H](NCc4ccccc4)[C@@](C)(CCC12)C3 (stereo partly drawn)	nt	-8	nt	1	nt	96
Cc1ccc(C)c(OCCCN2CCc3ccccc3C2)c1	117	5	98	-1	7	104
CCOc1cc(/C=C/C(=O)c2ccc(OC)c(CN3CCOCC3)c2)cc(Br)c1O	102	-61	102	58*	-1	104
COc1ccc(OC)c(/C=N/N2CCN(c3ccc(Cl)cc3)CC2)c1	102	-10	97	2	6	101
CC1=[N+]([O-])C(C)(C)N(O)C1(C)C	112	-143	113	152*	30	101
CC(C)CC(OC(=O)c1nsc(Cl)c1Cl)C(=O)NC1CCCC1 (stereo not drawn)	96	-16	100	0	1	98
CCOC(=O)c1ccc(NC(=S)N2CCC(O)CC2)cc1	96	16	96	-3	-2	102
N/C(=N\OS(=O)(=O)c1ccc(Br)cc1)c1ccncc1	66	26	59	-1	-25	63*
COc1ccc(CCNC(=O)c2cccn2C)cc1	93	55*	90	-1	-7	92
CCCCCCCCCCCC(=O)NC(Cc1ccc(OC)c([N+](=O)[O-])c1)C(=O)O (stereo not drawn)	95	55*	95	2	-2	97
CCc1nc(SCC(=O)N2CCOCC2)c2c(=O)n(C)c(=O)n(C)c2n1	111	-8	112	-2	6	96
CO/N=C/C(C#N)c1ncc(C(F)(F)F)cc1Cl (stereo not drawn)	94	77*	90	49	-5	89
CC(=O)Nc1ccc(CN2CCCC(CO)(Cc3cccc(Cl)c3)C2)cc1 (stereo not drawn)	102	-41	107	56*	5	100
COc1cc(/C=C2\C(=N)N3N=C(C)SC3=NC2=O)cc(Cl)c1OCCOc1ccc(NC(C)=O)cc1	107	-5	103	0	4	96
COC(=O)C1=NN(C(=O)c2ccc(Br)cc2)C(O)(C(C)(C)C)C1 (stereo not drawn)	104	17	101	52*	4	98
Cc1cnc(C(=O)OCc2cc(=O)n3c(C)cccc3n2)cn1	nt	6	nt	-4	nt	100
CN1CCS/C1=C/C=C1/SC(=S)N(Cc2ccccc2)C1=O	69	-78	95	36	-2	113
NC(=O)COC(=O)c1ccc(-c2ccc(O)cc2)cc1	100	80*	97	1	2	97
C=CC[C@H](CC(=O)NCCO)C(=O)NCCOC(=O)[C@@H](CC=C)CC(=O)OC(C)(C)C	nt	-10	nt	-1	nt	107
CN(C)c1ncc(S(=O)(=O)c2ccc(Cl)cc2)c(-c2ccc(Cl)cc2Cl)n1	nt	56*	nt	3	nt	99
CC1=NN(C(=O)c2ccc(Br)cc2)C(O)(C(F)(F)OC(F)(F)F)C1 (stereo not drawn)	nt	50*	nt	0	nt	90
Cc1cc(NC(=O)Cn2nc3c(cc2=O)CCCC3)ccc1Br	109	55*	97	0	7	98
O=C(COc1ccc(Cl)cc1Cl)NNC(=S)NC(=O)c1ccco1	114	-20	117	7	20	105
SMILES	MEKK2 WT-MEK5	CRFR2-BP antag	MEKK3 PB1 HTS	CRFBP-R2 agonist	MEKK2mut PB1 HTS	ABCB6 inh 2
CC(=Nc1ccccc1)C1=C(O)C(Cc2ccccc2)NC1=O (stereo not drawn)	nt	-22	nt	-1	nt	97
CC1(C(=O)NS(=O)(=O)c2ccc(C#N)cc2)CCN1C(=O)CC1CC1 (stereo not drawn)	nt	nt	nt	nt	nt	96
O=C(/C=C/c1cccc(C(F)(F)F)c1)OCC(=O)N1CCN(c2ccccc2)CC1	nt	-22	nt	-3	nt	103
COc1ccc(NC(=S)N2CCC(c3nc4ccccc4[nH]3)CC2)c(OC)c1	102	-2	104	-2	0	66*
CC(Oc1ccc(Cl)cc1)C(=O)NNC(=S)NC(=O)c1ccco1 (stereo not drawn)	97	-47	92	135*	-3	99
CCOc1ccc2c(c1)/C(=C(\C(Cl)=C(Cl)Cl)[N+](=O)[O-])N2	98	2	103	1	-4	148
CC(=O)N1CCN(Cc2cc(=O)oc3ccccc23)CC1	nt	nt	nt	nt	nt	98
O=[N+]([O-])c1ccc(O)c(Nc2ncnc3ccc(Br)cc23)c1	105	66*	103	52*	7	97
O=C1CSC(=S)N1/N=C/c1cc(Br)c(O)c(Br)c1	88	-219	92	185*	-7	118
O=c1[nH]cnc2c1sc1nc(C(F)F)cc(-c3ccccc3)c12	nt	32	nt	-1	nt	91
Cc1cccn2c(/C=N/OCc3cccc(F)c3)c(-c3ccc(Cl)cc3)nc12	86	95*	76	-3	-12	98
Cc1c(O)c2c3c(cccc3c1O)C(=O)N(c1ccccc1)C2=O	104	-151	105	168*	2	103
CCOc1cccc2sc(N(CCN(C)C)C(=O)/C=C/c3cccs3)nc12	144*	-3	105	0	26*	97
CC12CCC(C(=O)Nc3ncc([N+](=O)[O-])s3)(OC1=O)C2(C)C (stereo not drawn)	101	63*	104	11	4	94
COc1ccc(C(=O)c2sc(Nc3cccc(OC)c3)c(C(=O)Nc3cccc(C)c3C)c2N)cc1	78	-77	79	121*	-19	101
